In PubChem BioAssay AID1159580 (chemical genetic matrix, 2015):
Values joined by “and” are separate entries in the source; they are usually repeats but may differ in a detail not shown here. Equal values may be shown once. About 2,000 (36%) of roughly 5,500 compounds were called active. Another 18% or so got no clear call; they are omitted. Rule as the data show it: active = normalized growth mostly below about 0.91 (no sharp cut-off); inconclusive = no clear call, values can overlap the other calls; inactive = mostly above about 0.92. The list shows a part of the results.

Assay: chemical genetic growth profiling, strain panel (AID 1159580);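 also: tested at 20 µM; growth read once vehicle control cultures reached saturation at 30 °C; 1 = growth at the plate median or of vehicle wells; lower values mean less growth of the strain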
Conditions: S. cerevisiae deletion strains, growth OD

Measured: normalized growth

CC1=CC(=O)C(C(C)C)=CC1=O
inactive: locus YAL021C, strain ccr4, stronger effect = lower value 0.91 | locus YBL061C, strain skt5, stronger effect = lower value 0.992 | locus YBR023C, strain chs3, stronger effect = lower value 0.997 | locus YBR171W, strain sec66, stronger effect = lower value 0.996 | locus YBR229C, strain ROT2, stronger effect = lower value 0.984 | locus YBR231C, strain swc5, stronger effect = lower value 0.956 | locus YBR279W, strain paf1, stronger effect = lower value 0.98 | locus YCL016C, strain dcc1, stronger effect = lower value 0.984 | locus YCL029C, strain bik1, stronger effect = lower value 0.926 | locus YCL061C, strain MRC1, stronger effect = lower value 0.966 | locus YCL069W, strain vba3, stronger effect = lower value 0.993 | locus YDL005C, strain med2, stronger effect = lower value 0.974 | locus YDL035C, strain GPR1, stronger effect = lower value 0.859 | locus YDL040C, strain nat1, stronger effect = lower value 0.996 | locus YDL074C, strain BRE1, stronger effect = lower value 0.797 | locus YDL101C, strain DUN1, stronger effect = lower value 0.954 | locus YDL185W, strain tfp1, stronger effect = lower value 0.935 | locus YDR001C, strain nth1, stronger effect = lower value 1 | locus YDR069C, strain doa4, stronger effect = lower value 0.988 | locus YDR162C, strain NBP2, stronger effect = lower value 0.858 | locus YDR195W, strain ref2 1.03 | locus YDR297W, strain sur2, stronger effect = lower value 0.989 | locus YDR335W, strain msn5, stronger effect = lower value 0.998 | locus YEL037C, strain rad23, stronger effect = lower value 0.996 | locus YEL061C, strain CIN8 (second series), stronger effect = lower value 0.917 | locus YER015W, strain faa2, stronger effect = lower value 0.989 | locus YER016W, strain bim1, stronger effect = lower value 1.01 | locus YER110C, stronger effect = lower value 0.922 | locus YER111C, strain swi4, stronger effect = lower value 0.994 | locus YFR010W, strain ubp6, stronger effect = lower value 0.93 | locus YGL078C, strain dbp3, stronger effect = lower value 0.932 | locus YGL167C, strain pmr1, stronger effect = lower value 0.996 | locus YGL173C, strain kem1, stronger effect = lower value 0.947 | locus YGL240W, strain doc1, stronger effect = lower value 0.938 | locus YGL253W, strain hxk2, stronger effect = lower value 0.956 | locus YHR013C, strain ard1, stronger effect = lower value 0.995 | locus YHR027C, strain rpn1, stronger effect = lower value 0.996 | locus YHR079C, strain IRE1 (second series), stronger effect = lower value 0.935 | locus YHR079C, strain IRE1, stronger effect = lower value 0.941 | locus YHR094C, strain hxt1, stronger effect = lower value 0.949 | locus YIL073C, strain SPO22, stronger effect = lower value 0.765 | locus YJL092W, strain hpr5, stronger effect = lower value 0.989 | locus YJL095W, strain BCK1 (second series), stronger effect = lower value 0.928 | locus YJL115W, strain asf1, stronger effect = lower value 0.981 | locus YJL134W, strain LCB3, stronger effect = lower value 0.982 | locus YJL154C, strain vps35, stronger effect = lower value 0.989 | locus YJL168C, strain set2, stronger effect = lower value 0.942 | locus YJL187C, strain SWE1 (second series), stronger effect = lower value 0.931 | locus YJL187C, strain SWE1, stronger effect = lower value 0.974
0.556 (active) and 0.951 (inactive): locus YHR030C, strain SLT2, stronger effect = lower value
0.468 (active) and 0.942 (inactive): locus YJL095W, strain BCK1, stronger effect = lower value
active: locus YAL013W, strain DEP1, stronger effect = lower value 0.784 | locus YAL026C, strain drs2, stronger effect = lower value 0.711 | locus YAL030W, strain snc1, stronger effect = lower value 0.914 | locus YBR009C, strain hhf1, stronger effect = lower value 0.488 | locus YBR021W, strain FUR4, stronger effect = lower value 0.827 | locus YCL011C, strain gbp2, stronger effect = lower value 0.375 | locus YCR088W, strain abp1, stronger effect = lower value 0.777 | locus YDL192W, strain arf1, stronger effect = lower value 0.776 | locus YDR101C, strain arx1, stronger effect = lower value 0.87 | locus YDR137W, strain rgp1, stronger effect = lower value 0.665 | locus YDR159W, strain sac3, stronger effect = lower value 0.773 | locus YDR318W, strain mcm21, stronger effect = lower value 0.878 | locus YDR388W, stronger effect = lower value 0.925 | locus YDR392W, strain spt3, stronger effect = lower value 0.455 | locus YDR502C, strain sam2, stronger effect = lower value 0.857 | locus YEL003W, strain gim4, stronger effect = lower value 0.416 | locus YER155C, strain BEM2 (second series), stronger effect = lower value 0.425 | locus YER155C, strain BEM2, stronger effect = lower value 0.871 | locus YER167W, strain BCK2, stronger effect = lower value 0.897 | locus YGL086W, strain mad1, stronger effect = lower value 0.846 | locus YGL227W, strain vid30, stronger effect = lower value 0.217 | locus YGL248W, strain PDE1, stronger effect = lower value 0.849 | locus YGR078C, strain PAC10, stronger effect = lower value 0.547 | locus YGR135W, strain pre9, stronger effect = lower value 0.826 | locus YGR252W, strain gcn5, stronger effect = lower value 0.746 | locus YHR129C, strain ARP1, stronger effect = lower value 0.864 | locus YHR142W, strain chs7, stronger effect = lower value 0.775 | locus YHR200W, strain rpn10, stronger effect = lower value 0.911 | locus YIL066C, strain RNR3, stronger effect = lower value 0.828 | locus YIL125W, strain kgd1, stronger effect = lower value 0.926 | locus YIR030C, strain dcg1, stronger effect = lower value 0.9 | locus YJL129C, strain trk1, stronger effect = lower value 0.65 | locus YJL164C, strain tpk1, stronger effect = lower value 0.785 | locus YJL166W, strain qcr8, stronger effect = lower value 0.415 | locus YJR043C, strain POL32, stronger effect = lower value 0.79
